In the library only some 3.4% were active in any assay of this set; here they are far more common.
PP5 primary – PP5 phosphatase inhibitors, primary screen, biochemical, fluorescence; purified PP5c, OMFP substrate fluorescence; inhibition, % at 6.7 µM; 320,000 tested, 0.18% active; AID 1987, 2009;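 active means inhibition above the campaign's mean inhibition across all tested compounds plus 3 SD, cut at about 9.5% in these data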
Target sequence (P53041 whole entry, looked up): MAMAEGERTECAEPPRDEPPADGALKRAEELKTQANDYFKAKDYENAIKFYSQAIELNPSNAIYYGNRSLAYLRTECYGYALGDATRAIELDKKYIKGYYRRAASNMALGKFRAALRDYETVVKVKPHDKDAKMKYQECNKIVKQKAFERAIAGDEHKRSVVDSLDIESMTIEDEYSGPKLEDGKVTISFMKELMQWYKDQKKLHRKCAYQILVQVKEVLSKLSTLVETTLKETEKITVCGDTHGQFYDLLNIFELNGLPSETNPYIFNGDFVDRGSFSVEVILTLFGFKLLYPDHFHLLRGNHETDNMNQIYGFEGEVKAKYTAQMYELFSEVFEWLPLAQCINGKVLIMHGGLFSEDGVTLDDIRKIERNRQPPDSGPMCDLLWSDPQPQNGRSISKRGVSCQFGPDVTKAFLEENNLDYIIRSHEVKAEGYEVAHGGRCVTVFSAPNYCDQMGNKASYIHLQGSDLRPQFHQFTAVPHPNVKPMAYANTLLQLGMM
pPAFAH FP inh – pPAFAH enzyme inhibitors, primary screen, biochemical, fluorescence polarization, human; recombinant pPAFAH, FP-rhodamine probe fluorescence polarization; 330,000 tested, 1.5% active; AID 463082, 2010; inhibition, % at 3.39 µM; Platelet-activating factor acetylhydrolase (Homo sapiens), Q13093;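 active means inhibition above the mean inhibition across the screen plus 3 SD, cut at about 25% in these data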;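 further: inhibitors block binding of the rhodamine activity-based probe so polarization drops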
PAFAH1B3 FP inh – PAFAH1B3 enzyme inhibitors, primary screen, biochemical, fluorescence polarization, human | 340,000 tested, 0.28% active | inhibition, % at 3.39 µM | recombinant PAFAH1B3, FP-rhodamine probe | Platelet-activating factor acetylhydrolase IB subunit alpha1 (Homo sapiens), Q15102 | AID 492972, 2010;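 active means inhibition above the screen-wide average of all tested compounds plus 3 SD, cut at about 25% in these data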
PAFAH2 FP inh – PAFAH2 enzyme inhibitors, primary screen, biochemical, fluorescence polarization, human | recombinant PAFAH2, FP-rhodamine activity probe | inhibition, % at 3.39 µM | 340,000 tested, 0.99% active;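 active means inhibition above the mean over all tested compounds plus 3 SD, cut at about 30% in these data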;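 further: inhibitors block probe labeling of enzyme so polarization drops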
PAFAH1B2 FP inh – PAFAH1B2 enzyme inhibitors, primary screen, biochemical, fluorescence polarization, human; inhibition, % at 3.39 µM; recombinant PAFAH1B2, FP-rhodamine activity probe; 340,000 tested, 1.2% active; Platelet-activating factor acetylhydrolase IB subunit alpha2 (Homo sapiens), P68402;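 active means inhibition above the mean of all tested compounds plus 3 SD, cut at about 24% in these data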
PP1 counter – PP1-alpha phosphatase inhibitors, primary screen, counter-screen for PP5 inhibitor project, biochemical, fluorescence, OMFP substrate, single point. AID 2235, 2010. inhibition, % at 6.7 µM. 320,000 tested, 0.9% active. purified PP1alpha. Serine/threonine-protein phosphatase PP1-alpha catalytic subunit (Homo sapiens), P62136;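 active means inhibition above the mean inhibition of all tested compounds plus 3 SD, computed separately for each screening campaign, cut at about 15% in these data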
PP1 inh confirm – PP1 phosphatase inhibitors, confirmation, biochemical, fluorescence, OMFP substrate, triplicate; purified PP1alpha; shares compounds with PP1 counter; inhibition, % at 6.7 µM; 1,900 tested, 52% active;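 active means mean PP1 inhibition above a set limit taken from the earlier primary screen, cut at about 15% in these data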
PP5 inh counter – PP5 phosphatase inhibition by PP1 hits, confirmation, counter-screen for PP1 inhibitor project, biochemical, fluorescence, triplicate. 1,900 tested, 4% active. shares compounds with PP1 counter. inhibition, % at 6.7 µM. purified PP5c, OMFP fluorescence;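 active means mean PP5 inhibition over triplicate wells above about 9.5% taken from the earlier PP1 screen, limit read from the data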
Hits are given with their value; i = inactive; nt = no result shown.

SMILES	PP5 primary	pPAFAH FP inh	PAFAH1B3 FP inh	PAFAH2 FP inh	PAFAH1B2 FP inh	PP1 counter	PP1 inh confirm	PP5 inh counter
COCCn1c(C)cc(C2=NNC(=Nc3ccc(OC)cc3)SC2)c1C	i	i	i	i	i	20.5	i	i
O=C(NCc1ccccc1)C1Nc2ccc(OC(F)(F)F)cc2C2C=CCC12 (stereo unspecified)	i	i	i	i	i	i	nt	nt
N=C1/C(=C\c2coc3ccccc3c2=O)C(=O)N=C2SC(c3ccncc3)=NN12	i	i	i	i	i	34	39	i
CN(Cc1nc(-c2cnccn2)no1)Cc1cccc2ccccc12	i	i	i	i	i	i	nt	nt
COc1ccc2nc(NC(=O)c3cccc(-c4cc5ccccc5oc4=O)c3)sc2c1	i	i	i	i	i	23	26	i
O=C1NC(c2ccc(Cl)c([N+](=O)[O-])c2)Nc2ccccc21 (stereo unspecified)	i	i	i	i	i	i	nt	nt
O=C(O)c1cc(-c2cc3ccccc3o2)nn1-c1ccccc1	i	i	i	i	i	45	45	i
COc1ccc(OC)c(NC(=O)Nc2cc(NC(=O)Nc3cc(OC)ccc3OC)c(C)nc2C)c1	i	i	i	i	i	i	nt	nt
COC(=O)CCCC1=CC2=CC(=O)C(C)(OC(=O)CCc3ccccc3)C(=O)C2=CO1 (stereo unspecified)	i	i	i	i	i	i	nt	nt
COc1ccc(S(=O)(=O)Nc2ccc(N3CCOCC3)cc2)cc1	i	i	i	i	i	i	nt	nt
CN(CC(=O)Nc1cccc(F)c1)C(=O)c1cccc(S(=O)(=O)N2CC3(C)CC2CC(C)(C)C3)c1 (stereo unspecified)	i	i	i	i	i	i	nt	nt
CCC1(CC)C(C#N)C(=O)NC(=O)C1C#N (stereo unspecified)	nt	nt	i	i	i	nt	nt	nt
CC(C)OC(=O)c1cc(NC(=S)Nc2ccc([N+](=O)[O-])cc2)cc(C(=O)OC(C)C)c1	i	i	i	i	i	i	nt	nt
Cc1cc(OCCN2CCOCC2)ccc1C(C)C	i	i	i	i	i	i	nt	nt
COc1ccccc1C(CNC(=O)CCNS(=O)(=O)c1ccc(Br)cc1)N1CCCC1 (stereo unspecified)	nt	nt	i	i	i	nt	nt	nt
CCCC(C(=O)NC1CCCC1)N(C(=O)c1snc(C(N)=O)c1N)c1ccc(F)cc1 (stereo unspecified)	nt	nt	i	i	i	nt	nt	nt
C#CCOCCOCCOCCNc1nc(N2CCN(C(=O)CCCCCCCCCCNC(=O)Cn3cc(CCCCCN)nn3)CC2)nc(N2CCN(C(=O)CCCCCCCCCCNC(=O)[C@H](CO)n3cc(CCCCCN)nn3)CC2)n1	i	i	i	i	i	35	i	i
CC(C(=O)Nc1ccc(S(=O)(=O)N2CCOCC2)cc1)N1C(=O)C2CC=CCC2C1=O (stereo unspecified)	i	i	i	i	i	i	nt	nt
CCCCCCCCCCCCCCCCn1cc[n+](C)c1	i	i	i	i	i	25	i	i
Cc1c(CCC(=O)O)c(=O)oc2cc(OCc3cccc(F)c3)ccc12	i	i	i	i	i	i	nt	nt
COC(=O)/C=C1\SC(=NC(=O)c2ccc(-c3ccccc3)cc2)NC1=O	nt	i	i	i	i	nt	nt	nt
C#CCOCCOCCOCCNc1nc(N2CCN(C(=O)CCCCCCCCCCNC(=O)[C@H](CO)n3cc(CCCSC)nn3)CC2)nc(N2CCN(C(=O)CCCCCCCCCCNC(=O)[C@H](CO)n3cc(CCCSC)nn3)CC2)n1	i	i	i	i	i	30	22	i
CCOC(=O)c1sc(N2C(=O)C(O)=C(C(=O)c3ccco3)C2c2ccc(C)o2)nc1C (stereo unspecified)	i	i	i	i	i	23.0	23.2	i
Cc1ccc(NC(=O)CSc2nc(NS(=O)(=O)c3ccccc3)cc(=O)[nH]2)cc1	i	i	i	i	i	22	i	i
O=C(O)C1Nc2ccc(OC(F)(F)F)cc2C2C=CCC12 (stereo unspecified)	i	61.2	nt	nt	nt	21.6	i	i
SMILES	PP5 primary	pPAFAH FP inh	PAFAH1B3 FP inh	PAFAH2 FP inh	PAFAH1B2 FP inh	PP1 counter	PP1 inh confirm	PP5 inh counter
CCOC(=O)c1sc(N2C(=O)C(O)=C(C(=O)c3ccco3)C2c2ccc([N+](=O)[O-])cc2)nc1C (stereo unspecified)	i	i	i	i	i	41.1	35.7	i
Fc1ccc(Oc2nc(-c3ccccn3)nc3ccccc23)cc1	i	i	nt	nt	nt	18	23	i
c1ccc(-c2nc(N3CCCCCC3)c3ccccc3n2)nc1	i	i	i	i	i	27	26	i
Cc1nc(NC(=O)CSC2=NCCS2)sc1C(=O)N(C)C	i	i	i	i	i	i	nt	nt
Cn1cccc1C(=O)N1CCN(S(=O)(=O)c2ccccc2)CC1	i	i	i	i	i	50.3	i	i
COc1cc(C(=O)Nc2nc(OC)c(-c3ccccc3)c(OC)n2)cc(OC)c1OC	i	i	i	i	i	i	nt	nt
CCN(CC)CCOC(=O)c1ccc(N/C=C(/C#N)c2nc(-c3ccc4c(c3)OCO4)cs2)cc1	i	i	i	i	i	65	39	i
CCn1c(CC(=O)Nc2ccc(C)cc2)nnc1SCC(=O)N1CCOCC1	i	i	i	i	i	26	i	i
Cc1cc(NC(=O)c2cc(-c3ccc(O)cc3)on2)no1	i	i	i	i	i	i	nt	nt
O=C(Nc1nnc(-c2ccc3c(c2)CCCC3)o1)C1COc2ccccc2O1 (stereo unspecified)	i	31	i	i	i	38	37	i
Cc1c(CCOC(=O)C23CC4(C)CC(C)(CC(C)(C4)C2)C3)sc[n+]1CC(=O)c1ccccc1	i	i	i	i	i	21.4	i	i
COc1ccc(S(=O)(=O)N2CC(C(=O)O)Oc3ccc(Cl)cc32)cc1 (stereo unspecified)	i	i	i	i	i	i	nt	nt
CC(=O)c1ccc(NC(=O)C2C3CCC(C3)C2C(=O)O)cc1 (stereo unspecified)	i	i	i	i	i	i	nt	nt
CCOC(=O)c1ncccc1NC(=O)CC(=O)Nc1cccnc1C(=O)OCC	i	i	nt	nt	nt	26.9	i	i
Nc1ccc2nc(-c3cccc(-c4nc5ccc(N)cc5[nH]4)c3)[nH]c2c1	i	i	31	i	24	42	i	i

Bioassay records (PubChem BioAssay)
